About 79,000 compounds went through this panel and 15% of them were active in at least one assay; those are over-represented in the sample as a whole. Rule as the data show it: active = growth inhibition above about 70%; inactive = the rest.
Legend:
[1] = NCI Yeast Anticancer Drug Screen. Data for the rad50 strain (AID 155);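 also: 0% = growth of vehicle-only cultures of the same strain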; conditions: S. cerevisiae rad50 strain growth inhibition; at 50.0 µM; active compounds read high
Outline: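 Genetically altered yeast (DNA repair pathway); compound treatment; growth inhibition vs vehicle ctrl.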

[2] = NCI Yeast Anticancer Drug Screen. Data for the mec2-1 strain (AID 157); conditions: S. cerevisiae mec2-1 strain, at 50.0 µM, active compounds read high
Outline: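 Each compound was tested on mec2-1 yeast, a strain altered in DNA damage repair or cell cycle control. Growth inhibition is reported relative to vehicle.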

[3] = NCI Yeast Anticancer Drug Screen. Data for the sgs1 mgt1 strain (AID 161);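 also: 0% = growth of cultures given vehicle only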; conditions: S. cerevisiae sgs1 mgt1 strain, at 50.0 µM, active compounds read high
Outline: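 Genetically altered yeast, compound exposure, growth inhibition relative to vehicle.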

[4] = NCI Yeast Anticancer Drug Screen. Data for the cln2 rad14 strain (AID 165);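 also: 0% = growth equal to vehicle treated cultures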; conditions: S. cerevisiae cln2 rad14 strain, at 50.0 µM, active compounds read high
Outline: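 Test compounds were added to cln2 rad14 yeast cultures; inhibition of growth was then determined by comparison with vehicle treatment.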

[5] = NCI Yeast Anticancer Drug Screen. Data for the bub3 strain (AID 167); conditions: S. cerevisiae bub3 mutant strain, at 50.0 µM, active compounds read high
Outline: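 Yeast carrying a defined mutation is treated with each compound, and growth is compared with that of vehicle-exposed cells to give inhibition.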

[6] = NCI Yeast Anticancer Drug Screen. Data for the mlh1 rad18 strain (AID 175); conditions: S. cerevisiae mlh1 rad18 strain growth inhibition; at 50.0 µM; active compounds read high
Outline: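 Inhibition values reflect reduced growth of mutant yeast versus vehicle-treated controls following compound exposure; the mutations affect DNA damage repair.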

Measured: growth inhibition

CC(=O)OCC(=O)O[C@@H]1[C@H]2[C@@H](OC(=O)c3ccccc3)[C@@H](C)C[C@]2(O)[C@H](OC(C)=O)[C@@]2(C)C[C@]1(OC(C)=O)C[C@H]1C(=O)C(C)(C)[C@@H](OC(C)=O)[C@@H]12
inactive: [1] -7.35% | [2] 8.2% | [3] -0.3% | [4] -15.3% | [5] 0.3% | [6] -17.8%

O=C(COc1cccc(Cl)c1)Nc1ccccc1
inactive: [1] -2.9% | [2] -31.9% | [3] 7.85% | [4] -17.1% | [5] 39.7% | [6] 2.05%

COc1c(OC2OC(CO)C(O)C(O)C2O)cc2occ(-c3ccc4c(c3)OCO4)c(=O)c2c1O (stereo unspecified)
inactive: [1] 23.6% | [2] -9.7% | [3] -10% | [4] 4.6% | [5] 12.1% | [6] 18.6%

CCCCCCCCCCCC(=O)Nc1cc(Cl)c(OC)cc1OC
inactive: [1] -17.4% | [2] 6.75% | [3] 13.9% | [4] -32.8% | [5] 7.1% | [6] 48.4%

CC(C)Cn1cnc2c(Sc3c([N+](=O)[O-])ncn3C)nc(N)nc21
inactive: [1] 7.95% | [2] -14.1% | [3] -13.2% | [4] -1.4% | [5] 2.1% | [6] 7.15%

CCOC(=O)/C(=C\c1ccc(N(C)C)cc1)c1nc2ccccc2[nH]1
inactive: [1] 38% | [2] 21.6% | [3] 47.1% | [4] 13.1% | [5] 40.5% | [6] -2.75%

O=C1C(C2CCCCC2)=C2OCC3COC2(O3)c2ccccc21 (stereo unspecified)
inactive: [1] -8.75% | [2] -16.6% | [3] -20.1% | [4] -10.1% | [5] -14.6% | [6] -30.7%

O=P1(c2ccccc2)OCC2=C(c3ccccc3)CC2=C1c1ccccc1 (stereo unspecified)
inactive: [1] 16.1% | [2] 12.2% | [3] 4.7% | [4] 10.1% | [5] -2.05% | [6] 19.9%

COc1ccc(Cc2ccc3c(c2)OCO3)cc1C
inactive: [1] -12.1% | [2] -14.2% | [3] 9.7% | [4] -9.55% | [5] 6.45% | [6] -3.95%

COc1ccc(C2N(C(C#N)c3ccccc3OC)CCCN2C(C#N)c2ccccc2OC)c(OC)c1 (stereo unspecified)
inactive: [1] 57.1% | [2] 18.3% | [3] 30.3% | [4] 25.4% | [5] -2.55% | [6] 42%

Nc1cc(N)nc(S(=O)(=O)O)n1
inactive: [1] -5.75% | [2] -12.9% | [3] -4.7% | [4] -25.9% | [5] 3.6% | [6] -12.9%

CCC(c1ccc(OC)cc1)C(C(C)=O)c1ccc(OC)cc1 (stereo unspecified)
inactive: [1] -5.55% | [2] -13% | [3] -4.1% | [4] -22.9% | [5] 25.6% | [6] -5.85%

Cc1csc(C)[n+]1CC(=O)c1ccccc1
inactive: [1] -10% | [2] -5.45% | [3] -8.4% | [4] -20.2% | [5] -6.1% | [6] -29.1%

COc1ccccc1C(O)c1ccccc1 (stereo unspecified)
inactive: [1] 9.6% | [2] -30.4% | [3] 15.3% | [4] 11.4% | [5] 9.3% | [6] 3.75%

CCOC(=O)Nc1ccc(C(=O)OCC)cc1
inactive: [1] 29.8% | [2] -15.1% | [3] 7.85% | [4] 8.1% | [5] -16.3% | [6] 13.7%

O=c1cc(O)n(C2=NCCN2)[nH]1
inactive: [1] -6.45% | [2] -23.6% | [3] -0.2% | [4] 16.2% | [5] -12.5% | [6] -9.95%

CCCC1(c2ccccc2)OCC(CO)O1 (stereo unspecified)
inactive: [1] 15% | [2] 9.35% | [3] -17.4% | [4] 6.4% | [5] 4.1% | [6] 4.25%

O=C(/C=C/c1ccccc1)[c-]1[c-][c-][c-][c-]1.[Fe].[c-]1[c-][c-][cH-][c-]1
inactive: [1] 10.9% | [2] 11.6% | [3] 9.05% | [4] 8.1% | [5] 13.8% | [6] 13.2%

O=S(=O)(NCC(Cl)CCl)c1ccccc1 (stereo unspecified)
inactive: [1] 0.7% | [2] -2.8% | [3] -12.7% | [4] 3.85% | [5] 3.55% | [6] 5%

Cc1cn(CC(O)c2cc3ccccc3[nH]2)c(=O)[nH]c1=O (stereo unspecified)
inactive: [1] 9.7% | [2] 13.6% | [3] -0.1% | [4] 12.1% | [5] 9.65% | [6] 7.15%

Cc1ccc(S(=O)(=O)N/N=C2\CCC3(C)C(CCC4C3CCC3(C)C(C(C)CCCC(C)C)CCC43)C2)cc1 (stereo unspecified)
inactive: [1] 42.3% | [2] 17.8% | [3] 35.3% | [4] 27.6% | [5] -4% | [6] 33.9%

CN1COc2c(ccc3c4c(ccc23)CN(C)CO4)C1
inactive: [1] 3.15% | [2] 17.9% | [3] 16.6% | [4] -47% | [5] 1.75% | [6] 35.4%

CC(C)CCCC(C)C1CCC2C3CC=C4CC(OC(=O)c5ccncc5)CCC4(C)C3CCC12C (stereo unspecified)
inactive: [1] 3.2% | [2] -12.1% | [3] -10.2% | [4] -28.4% | [5] -0.4% | [6] -23.6%

CCOC(=O)c1cnc(SC)nc1N
inactive: [1] 9.25% | [2] -8.1% | [3] -7.9% | [4] -2.1% | [5] 8.95% | [6] -3.5%

CCCN(CCC)C(=S)S
inactive: [1] 43.1% | [2] 7.95% | [3] 54.1% | [4] 32.7% | [5] 23.2% | [6] 14.4%

O=c1[nH]c(-c2ccccc2)nc2[nH]ncc12
inactive: [1] -3.2% | [2] -11.3% | [3] 23.1% | [4] 9.45% | [5] -7.4% | [6] 6.15%

CCC(/C(=N/NC(=O)C[N+](C)(C)C)c1ccccc1)C1OC(=O)c2ccccc21 (stereo unspecified)
inactive: [1] 15.2% | [2] 2.15% | [3] 16.1% | [4] 23.2% | [5] 19.4% | [6] 18.4%

CCCCCN(CCCCC)CC(O)c1ccc2cc3c(nc2c1)CCCC3 (stereo unspecified)
inactive: [1] 6.2% | [2] 10.2% | [3] 26.9% | [4] 5.25% | [5] -7.2% | [6] 1.5%

CCCC(=O)n1[nH]c(=O)n(C(C)(C)C)c1=O
inactive: [1] 2.3% | [2] -7.65% | [3] 14.8% | [4] 6.4% | [5] 7.5% | [6] -22.8%

COc1ccc(C(=O)O)cc1
inactive: [1] 12.3% | [2] -19.8% | [3] -32.7% | [4] -41% | [5] -2.9% | [6] -4.25%

CCOC(=O)/C(=C\c1cccc(F)c1)C(C)=O
inactive: [1] 20.6% | [2] 15.3% | [3] 7.05% | [4] -4.9% | [5] 13.7% | [6] 41.5%

CN(CCc1ccccn1)c1ccc2c(c1)C(=O)c1ccccc1-2
inactive: [1] 46.9% | [2] 13.4% | [3] -1.8% | [4] -13.1% | [5] -2.7% | [6] 9.85%

CC1=C2CCCCC2(C)C=C(C(=O)O)C1=O (stereo unspecified)
inactive: [1] 22.2% | [2] 50.5% | [3] 18.8% | [4] 34.6% | [5] 12.2% | [6] 23.4%

O=C(Cl)c1ccc2c(c1)C(=O)OC2=O
inactive: [1] 22.5% | [2] -8.9% | [3] -11.2% | [4] 5.4% | [5] 9.55% | [6] -10.4%

CC(=O)O[C@H]1C[C@H]2[C@@H](OC(C)=O)/C=C3\C[C@](C)(C(=O)[C@H](O)C(=C1C)C2(C)C)[C@@H](O)C[C@@H]3OC(=O)[C@H](O)[C@H](c1ccccc1)N(C)C
inactive: [1] 7.3% | [2] -0.45% | [3] -8.6% | [4] -10.3% | [5] -1.4% | [6] 2.4%

O=C1C/C(=C/c2ccccc2[N+](=O)[O-])C(=O)N1c1ccccc1
inactive: [1] 16.4% | [2] 4.35% | [3] 13.4% | [4] -36.1% | [5] 3.8% | [6] 11.2%

OC1CCC(c2ccccc2)CC1 (stereo unspecified)
inactive: [1] 29.1% | [2] 11.8% | [3] 19.9% | [4] 15.7% | [5] 4.75% | [6] 7.35%

CN1CCN(CCCNN)CC1
inactive: [1] 2.05% | [2] -17.1% | [3] -17.6% | [4] 3.55% | [5] -70.6% | [6] -30.1%

CCCCCCCCS(=O)(=O)N(C)C
inactive: [1] -18.6% | [2] -24.9% | [3] 0.4% | [4] -28.3% | [5] -31.1% | [6] -15.2%

C=CCCCCCCCCCCC
inactive: [1] -11.3% | [2] -11.2% | [3] -14.1% | [4] 11.7% | [5] 1.95% | [6] -4.9%

CCCCCC1NC(C)(C)CO1 (stereo unspecified)
inactive: [1] 1.25% | [2] -2.95% | [3] -0.85% | [4] 1.95% | [5] 9.65% | [6] 10.7%

Reference: PubChem BioAssay (NCI)
